Compound activity deposited in PubChem by National Center for Advancing Translational Sciences (NCATS).
Compounds with a hit are over-represented: about 7% of the library has one in this group of screens.
GCN5L2 inh = GCN5L2 (KAT2A) acetyltransferase inhibition; Potency, µM (series often up to 58.9 µM), for the others: at the top dose activity change, negative = inhibition, usual class: inhibitors; Q92830; actives 0.21% (n = 390,000); AID 504327; GCN5L2 HAT assay, ThioGlo1 CoA-SH fluorescence; also: potency is read from the fitted curve at half-maximal effect; % is scaled to controls: 0 for no effect and ±100 for the full control effect
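Enzyme at 20nM final was mixed with library compounds for 15 min at room temperature. Peptide H3(1-25) at 75uM, acetyl-CoA at 70uM and ThioGlo1 at 50uM were then added. Plates were read immediately and after 20 min (Ex340nm/Em540nm).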
PI5P4Ka inh = blocks human PI5P4K alpha kinase activity; max response, %; P48426; AID 652105; PI5P4Kalpha enzyme, ADP-Glo luminescence, 60 min; active compounds read low; actives 1.2% (n = 330,000); active = max response of -50% or lower; inconclusive = between -30% and -50%; inactive = -30% or higher; also: value at the top dose of about 77 µM; % is scaled to controls: 0 for no effect and ±100 for the full control effect
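ADP-Glo luminescence end-point read after a 60 min room-temperature kinase reaction of PI5P4Kalpha plus substrate, initiated with ATP at 5 microM final. Buffer: 0.038 M HEPES pH 7.4, EGTA, 0.1% CHAPS, 5% DMSO.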
JMJD2A Tudor = JMJD2A Tudor domain (human) inhibition; actives 4.4% (n = 390,000); Potency, µM (titrated, usually from 114 µM), for the others: at the top dose activity change, negative = inhibition, hits mostly inhibitors; AlphaScreen JMJD2A-Tudor / H3K4me3 peptide binding; also: potency is read from the fitted curve at half-maximal effect; % is scaled to controls: 0 for no effect and ±100 for the full control effect; nearly all actives have a fitted effect of over 50% in size
HP1b chromo inh = blocks HP1-beta chromodomain binding to methylated histone tails; Potency, µM (highest dose often 114 µM), for inactives: at the top dose activity change, negative = inhibition, hits mostly inhibitors; AlphaScreen HP1-beta / biotin-H3K9me3 peptide binding; AID 540317; actives 0.56% (n = 390,000); also: potency is read from the fitted curve at half-maximal effect; nearly all actives have a fitted effect of over 70% in size
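AlphaScreen: HP1-beta (50 nM) preformed 30 min with biotin-H3(1-18)K9me3 peptide (50 nM) in PBS pH 7.4, 0.01% Tween-20. Compound added for 30 min at RT, then streptavidin donor/nickel chelate acceptor beads (10 ug/mL) for 30 min.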
BAZ2B inh = inhibitors of human BAZ2B bromodomain; Q9UIF8; Potency, µM (series often up to 114 µM), for inactives: at the top dose activity change, negative = inhibition, usual class: inhibitors; AlphaScreen BAZ2B-H3K14Ac peptide displacement; actives 4.4% (n = 360,000); also: potency is read from the fitted curve at half-maximal effect; % is scaled to controls: 0 for no effect and ±100 for the full control effect; nearly all actives have a fitted effect of over 60% in size
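BAZ2B (50 nM) with biotin-H3(5-23)K14Ac peptide (50 nM) in PBS pH 7.4, 0.01% Tween-20, preformed 30 min, then compound 30 min at room temperature; top concentration 110uM. AlphaScreen streptavidin donor/nickel chelate acceptor beads (10 ug/mL final), 20 min dark, signal read.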
PLK1 PBD inh = PLK1 (human) polo-box domain binding inhibition; Plk1 PBD binding of FITC phosphopeptide, fluorescence polarization; Potency, µM, for inactives: max response, negative = inhibition, actives largely listed as inhibitors; AID 720504; actives 2.8% (n = 360,000); also: potency is read from the fitted curve at half-maximal effect; series mostly up to about 57 µM; % is scaled to controls: 0 for no effect and ±100 for the full control effect; nearly all actives have a fitted effect of over 65% in size
* hit, by the source's call; ? = inconclusive; nt = not tested or not shown; ! = a repeat was not active; [ ] = dose if it differs, or a comment. Unless noted, calls follow the shape of the dose curve; as a rule, active = well fitted curve in the direction sought with a large enough effect; inconclusive = small, poorly fitted or top-dose-only effect, or another doubt; inactive = no such curve, though single readings can be large; an effect the other way counts as inactive or inconclusive.

SMILES	GCN5L2 inh	PI5P4Ka inh	JMJD2A Tudor	HP1b chromo inh	BAZ2B inh	PLK1 PBD inh
O=S(=O)(c1cccc(O)c1)N1CCN(S(=O)(=O)c2c(F)cccc2F)CC1	nt	nt	-21.1%	nt	nt	nt
O=C(O)c1cc2c(cn1)[nH]c1ccccc12	?	-8.0	7.08µM*	17.4%	3.98µM*	-2.2%
O=CN1CCN(C(=O)c2ccccc2F)CC1	-2.7%	10.2	-7.1%	11.2%	nt	-6.4%
O=C(COc1ccc(F)cc1Br)NCC1(N2CCOCC2)CCCCC1	1.3%	3.0	-6.9%	30.3%	8.1%	-7.3%
CC(=O)Oc1c(/C=C(\C#N)C(N)=O)[nH]c2ccccc12	4.0%	-58.8*	-17.3%	4.6%	-36.2%	-14.5%
CCCc1[nH]nc2c1C(c1ccc(OC)cc1OC)C(C#N)=C(N)O2 (stereo unspecified)	2.1%	6.8	-4.2%	38.4%	-7.9%	0.0%
O=c1[nH]c(/C=C\c2ccc(O)c(O)c2)nc(O)c1[N+](=O)[O-]	19.2%	-80.1*	?	-3.5%	?	-6.0%
CCc1nnc2c3ccccc3nc(Nc3cc(C)cc(C)c3)n12	-13.9%	nt	-2.1%	28.8%	-2.2%	nt
CC(C)CC(C(=O)Nc1cccc(O)c1)N1C(=O)c2ccccc2C1=O (stereo unspecified)	-1.5%	-3.6	-25.2%	5.3%	-27.1%	8.8%
CCN(CC(=O)Nc1c(F)cccc1F)C(=O)CN1C(=O)C2CCCCC2C1=O (stereo unspecified)	1.1%	3.6	-1.5%	29.4%	1.2%	2.7%
COc1ccc(C(=O)N2CCC(C(=O)Nc3ccc(OC)c(OC)c3)CC2)cc1	2.2%	0.4	-22.8%	32.6%	nt	-5.4%
O=C(O)CCn1cnc2onc(-c3ccccc3Cl)c2c1=O	2.5%	nt	50.1µM*	?	50.1µM*	nt
O=C(NNC(=O)c1ccccc1C(F)(F)F)c1csc(N2CCOCC2)n1	-4.8%	-3.2	5.8%	47.0%	-17.4%	4.3%
CC(C)Oc1cccc(-n2c(CCc3c[nH]c4ccc(Br)cc34)nc3ccccc3c2=O)c1	-18.6%	nt	nt	nt	nt	nt
CCn1c(CSc2nc3ccccc3s2)nnc1SCC(=O)c1ccc(Cl)cc1	-5.1%	-50.7*	?	7.6%	6.1%	2.99µM*
COc1ccc(C2=Nn3c(nc4sc(C(=O)Nc5cccc(C)c5)c(C)c4c3=O)SC2)cc1	-2.0%	nt	-7.6%	85.3%	8.3%	nt
O=C(CCCCC(=O)NCCCc1ccccc1)NCCCc1ccccc1	-11.6%	0.2	7.5%	34.4%	-4.5%	0.1%
COc1ccc(OC)c2[nH]c(=O)c(CCNC(=O)c3cccs3)cc12	-4.1%	1.8	-8.3%	39.8%	-25.4%	-2.2%
CC1CCC2(CC1)NC(=O)N(CC(=O)N1c3ccccc3CC1C)C2=O (stereo unspecified)	2.4%	-1.1	-4.9%	25.9%	nt	-5.3%
CC(C)[C@H]1C=C(C(=O)O)O[C@@H](OCc2ccc(CO)cc2)C1	-8.4%	-0.9	89.1µM*	25.2%	?	-6.0%
CC(=O)c1cccc(NC2c3ccccc3C(=O)N2Cc2ccc3c(c2)OCO3)c1 (stereo unspecified)	-3.7%	-6.3	-17.4%	25.0%	-2.0%	-5.3%
Cc1ccc(C(=O)Nc2nnc(-c3ccco3)o2)cc1	-3.6%	-4.5	?	23.7%	50.1µM*	-10.3%
CCc1nc(SCC(=O)c2cccc([N+](=O)[O-])c2)n[nH]1	-5.1%	-20.0	39.8µM*	?	0.4%	-3.0%
O=C(CCC(=O)c1ccc(Cl)s1)Nc1ncccc1O	0.1%	?	56.2µM*	3.4%	56.2µM*	-15.0%
O=C(Nc1ccc(F)c(Cl)c1)NC1CC1	2.6%	-8.6	-6.7%	30.4%	11.4%	-4.9%
SMILES	GCN5L2 inh	PI5P4Ka inh	JMJD2A Tudor	HP1b chromo inh	BAZ2B inh	PLK1 PBD inh
CC(C(=O)NC1C(=O)N2C(C(=O)O)=C(CSc3nnnn3C)CSC12)n1cc(Br)cn1 (stereo unspecified)	-3.6%	-4.0	-22.8%	21.3%	50.1µM*	-21.7%
CCc1cccc(N2C(=O)N(Cc3c(F)cccc3Cl)c3ccccc3S2(=O)=O)c1	-6.6%	nt	-12.0%	23.7%	-3.6%	nt
COc1ccc(Nc2cc(C(=O)NCCCN(C)C3CCCCC3)c3ccccc3n2)c(OC)c1	-0.4%	nt	20µM*	?	nt	nt
CC1(c2ccc([N+](=O)[O-])cc2)Nc2ccccc2S1 (stereo unspecified)	-12.4%	7.4	39.8µM*	?	12.6µM*	6.7µM*
COc1ccc(/C=N/n2cnn(Cc3ccccc3Cl)c2=S)cc1OC	-22.3%	4.5	-26.4%	?	-27.7%	23.8µM*
O=C(Nc1nnc(S(=O)(=O)N2CCCC2)s1)c1ccccc1Br	-2.2%	0.5	?	52.2%	7.08µM*!	-1.7%
Cc1ccccc1OCC(=O)Nc1ccc(S(=O)(=O)N(Cc2ccccc2)c2ccccc2)cc1	-13.7%	nt	79.4µM*	41.4%	-3.9%	nt
c1ccc2c(c1)nc(N1CCCCCC1)c1nncn12	nt	?	nt	nt	nt	-5.9%
CCOc1ccc(NC(=O)COc2ccc(-n3cnnn3)cc2)cc1	-2.3%	-0.5	-8.4%	67.0%	-0.8%	0.9%
CC(=O)C1=C(O)C(=O)N(c2ccccn2)C1c1ccccc1[N+](=O)[O-] (stereo unspecified)	-1.1%	?	20µM*	29.2%	?	3.36µM*
COc1ccc(CN2CCN(C(=O)c3ccco3)CC2)c(OC)c1OC	nt	7.2	25.1µM*	?	nt	2.4%
O=C(O)CSc1nc2ccccc2[nH]1	0.0%	-8.9	?	11.8%	-6.3%	26.7µM*
O=C(Nc1noc2ccccc12)c1c(F)cccc1F	-5.8%	nt	-10.8%	43.0%	-0.2%	nt
COc1ccc(OC)c(CN2CCN(C(=O)c3ccc(F)cc3)CC2)c1	-3.5%	-1.1	25.1µM*	?	?	-5.0%
COc1cc(CN2CCCCCC2)cc(Br)c1O	4.2%	-0.1	22.4µM*	?	70.8µM*	-0.7%
O=C(Oc1c(CN2CCOCC2)cc(Cl)c2cccnc12)c1ccccc1F	-3.7%	-0.6	25.1µM*	2.5%	3.55µM*	-10.0%
CCC(=O)c1ccc(OCC(O)CNCc2ccc(F)cc2)cc1 (stereo unspecified)	-11.0%	0.8	-17.1%	?	0.9%	-9.8%
CC(C)OC(=O)CC(=O)CSc1nc2c(cc1C#N)CCCCC2	-19.7%	0.2	1.2%	113.8%	21.8%	-4.7%
O=C(Nc1ccc(-c2nc3cc(NC(=O)c4cccs4)ccc3o2)cc1)c1cccs1	-18.6%	nt	-4.4%	21.0%	18.5%	-0.4%
